Assay results from PubChem BioAssay AID1839 (Johns Hopkins Ion Channel Center, 2009).
The whole screen tested about 2,400 compounds, of which about 220 (9.2%) were called active. For the sample, actives were picked, then their nearest neighbours and some compounds at random. A number with no mark means an inactive call.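 How the source made its calls: active means signal change above the mean of dofetilide-free buffer controls plus 3 SD, so a positive margin; inactive means the rest.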

assay: nonspecific flux effects in parental CHO-K1, confirmation, counter-screen for hERG block protection project, cell-based, CHO-K1 parental line, FluxOR thallium flux (AID 1839); conditions: CHO-K1 parental cells, FluxOR thallium flux fluorescence; at 10 µM;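 further: compounds applied alone with no dofetilide to cells lacking hERG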

| Compound | signal change vs control minus 3*SD hit threshold (margin above threshold, higher = more increase) |
| --- | --- |
| CCc1ccc(C(C)NC(=O)c2ccc(F)cc2)cc1 (centres undefined) | -6.8% |
| C/C(=N/NC(=O)c1ccncc1)c1ccc2c(c1)OCO2 | -30.7% |
| Fc1cccc2sc(Nc3nnc(-c4ccco4)o3)nc12 | -13.8% |
| CCSc1nc(=S)cc(C)[nH]1 | 26.3% (active) |
| CC(=O)N1c2ccc(N=Cc3cc(Br)cc(Br)c3O)cc2CC1C (centres undefined) | 1.6% (active) |
| COc1cc(Br)cc(C=Nc2cccc(C(F)(F)F)c2)c1O | -8.3% |
| COC(=O)c1c(NC(=O)CN2CCOCC2)sc2c1CCC(C)C2 (centres undefined) | -31.2% |
| CC(C)OC(=O)c1c2nc3ccccc3nc2n2c1[nH]c(=O)c1ccccc12 | 29.4% (active) |
| COc1ccc(NC(=O)C(=O)NNC(=O)COc2ccc(Cl)cc2)c(OC)c1 | -0.4% |
| O=C(NC(=S)Nc1ccccc1Br)c1ccco1 | -14.3% |
| CCCn1c(SCC(=O)N2CCN(C(C)=O)CC2)nc2sc3c(c2c1=O)CCC3 | -6.2% |
| O=[N+]([O-])c1cccnc1Sc1n[nH]c(-c2ccc(Cl)cc2)n1 | -19.6% |
| CC1CCC(n2c(=S)[nH]c3ccccc3c2=O)CC1 (centres undefined) | 23.6% (active) |
| COC(=O)c1ccc(C(=O)NC(=S)Nc2nc3c(s2)CCCC3)cc1 | 2% (active) |
| CS(=O)(=O)N1CCN(c2ccccc2NC(=O)Nc2cccc(Cl)c2)CC1 | -32.6% |
| O=C(Nc1ccc(-c2csc(Nc3cccc(C(F)(F)F)c3)n2)cc1)c1ccccc1 | -35.7% |
| O=C(Nc1ccc(Cl)cc1)Nn1cnnc1 | -19.6% |
| CC(NC(=O)C1CCN(S(=O)(=O)c2cccc3cccnc23)CC1)c1ccccc1 (centres undefined) | -31.3% |
| CCCCCn1c(=S)[nH]c2ncccc2c1=O | -0.3% |
| CCCCN1C(=O)/C(=C2/Sc3ccc(Cl)cc3N2CC)SC1=S | -39.8% |
| O=C(NC(=S)Nc1ccccc1N1CCCCC1)c1cccs1 | -17.4% |
| Cc1ccccc1C(=O)NNC(=O)C(=O)Nc1cccc(Cl)c1C | -1.4% |
| COC(=O)c1sccc1NC(=O)CSc1ccccc1NS(=O)(=O)c1cc(Cl)ccc1Cl | -29.7% |
| O=C1N2CCSC2=NC1(NS(=O)(=O)c1ccccc1)C(F)(F)F (centres undefined) | -19% |
| O=C(NC(=S)Nc1ccc(N2CCCCC2)cc1)c1cccs1 | -2.8% |

| Compound | signal change vs control minus 3*SD hit threshold (margin above threshold, higher = more increase) |
| --- | --- |
| O=c1c2cc(Br)ccc2nc(-c2ccccc2)n1O | 5.2% (active) |
| O=C(COC(=O)c1cnccn1)c1ccc(Cl)cc1 | -30.4% |
| CC(NC(=O)c1ccc(F)cc1)c1ccc2c(c1)CCCC2 (centres undefined) | -12.8% |
| COc1ccc(-c2cc(C(=O)N3CCCC3)no2)cc1OC | -5.8% |
| O=C1NC(=S)S/C1=C\c1ccc2ccccc2c1 | 30.2% (active) |
| CCOc1ccc(C(C)NC(=S)NC2CCCCC2)cc1 (centres undefined) | -15.5% |
| Cc1ccc(S(=O)(=O)N(C)C)cc1NC(=S)NC(C)CCCC(C)C (centres undefined) | -30.7% |
| C/C(=N\NC(=O)c1cc2ccccc2cc1O)c1ccc(C)o1 | 3.3% (active) |
| COC(=O)C1CCCN1C(=O)COc1ccc(Cl)cc1Br (centres undefined) | -25.2% |
| N#Cc1ccc(-c2nc3cc(Cl)ccc3c(=O)n2O)cc1 | -29.9% |
| Cc1ccc(Nc2nc(-c3cccs3)cs2)nc1 | -32.7% |
| Cc1ccc(/C=C/C(=O)c2ccccc(=O)c2O)cc1C | -20.1% |
| S=c1[nH]c(-c2cccs2)cn1-c1ccccc1 | -21.8% |
| ON/C=N/C(=S)Nc1ncc(C(F)(F)F)cc1Cl | 6.1% (active) |
| CCCCNC(=O)N1CCCC(C(=O)c2cc(C)c(OC)c(C)c2)C1 (centres undefined) | -38% |
| Oc1c(Cl)cc(Cl)cc1C=Nc1ccc(Br)cc1 | 12.8% (active) |
| CC(C)Cn1c(=S)[nH]c2cc(Cl)ccc21 | -22.1% |
| Cc1[nH]n(-c2ccc(Cl)cc2)c(=O)c1/C=N/c1nnc(-c2ccccc2)s1 | 78.7% (active) |
| O=c1c(-c2cccc3ccccc23)[n+]([O-])c2ccccc2n1O | -12.8% |
| CCC(C)n1c(=S)[nH]c2ccccc2c1=O (centres undefined) | -5.7% |
| COc1ccc2nc(N=Nc3c(O)ccc4ccccc34)sc2c1 | 1.7% (active) |
| COC(=O)C1=NN(C(=O)c2cccc(Br)c2)C(O)(c2ccc(Cl)cc2)C1 (centres undefined) | 64.5% (active) |
| CCc1nc2sc3c(c2c(=S)[nH]1)CC(C)(C)OC3 | -18.6% |
| O=c1c(O)c(-c2ccc3c(c2)OCO3)oc2ccccc12 | -10.8% |
